The values below come from PubChem BioAssay (NCATS).

Inconclusive results are not listed. Calls of active or inactive are those of the source. Unless noted, how the calls were made is not given here.

A short description of assay [1]: qHTS Assay for Identifying Gametocytocidal Compounds (AID 743244; active means well fitted curve in the direction sought with a large enough effect; an effect the other way counts as inactive or inconclusive; further: potency means the concentration at half of the fitted maximal effect;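 on max response: on the % scale 0 is the no-effect control and ±100 the full control effect; actives lower the fluorescent signal which means gametocytes are killed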). The settings on record: P. falciparum 3D7 stage III-V gametocytes, alamarBlue, 72 h; max response: stronger effect = lower value. The gist of the method: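 In this qHTS viability screen, late-stage 3D7 gametocytes are incubated with compound for 72 h, then with alamarBlue for 24 h; reduced resorufin fluorescence marks killing.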

Assay [2] in a line: qHTS profiling of the MIPE4 collection as inhibitors of Plasmodium falciparum (3D7) proliferation (AID 743344).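 Further: scaled between DMSO vehicle wells and 0.29 µM artemisinin as full inhibition.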 The following applies: P. falciparum 3D7 in erythrocytes, SYBR Green DNA fluorescence, 72 h; at 28.5 µM (top of the series) unless noted. The gist of the method:
(§1)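 Erythrocytes infected with P. falciparum (0.3% parasitemia, 2.5% hematocrit) incubated with compounds 72 h at 37 C, 5% CO2. Lysis with saponin/Triton buffer containing SYBR Green I, overnight at room temperature in the dark; DNA fluorescence (485/535 nm) normalised to 0.29 uM artemisinin and DMSO.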
For orientation: qHTS replaces the single test concentration by a dilution series.

Assay [3] in a line: qHTS profiling of the MIPE4 collection as inhibitors of Plasmodium falciparum (DD2) proliferation (AID 743345). The settings on record: P. falciparum Dd2 in erythrocytes, SYBR Green DNA, 72 h; at 28.5 µM (top of the series) unless noted. The gist of the method: as §1
A short description of assay [4]: qHTS assay for cell viability of HEK293 cells (AID 743288; active means well fitted curve in the direction sought with a large enough effect; an effect the other way counts as inactive or inconclusive; further: on the % scale 0 is the no-effect control and ±100 the full control effect; nearly all actives have a fitted effect of over 50% in size). The settings on record: ATP luminescence (CellTiter-Glo), 18 h, stronger effect = lower value. The procedure, abridged: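 Environmental chemicals tested in qHTS format against parental HEK293 cells; 18 h treatment, 37 C; read-out ATP luminescence (CellTiter-Glo), 30 min RT development.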
Assay [5] is described as follows: qHTS assay for cell viability of the p53RE-bla HCT-116 cell line (AID 743292; active means well fitted curve in the direction sought with a large enough effect; an effect the other way counts as inactive or inconclusive; further: on the % scale 0 is the no-effect control and ±100 the full control effect; nearly all actives have a fitted effect of over 55% in size). The procedure, abridged: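 Viability of compound-treated p53RE-bla HCT-116 cells is taken from ATP-dependent luciferase luminescence. Treatment lasts 16 h at 37 C after a 5 h settling period; detection follows 30 min at room temperature.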
Assay [6] can be described thus: qHTS profiling for inhibitors of Plasmodium falciparum (3D7) proliferation (AID 743322).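 Further: infected erythrocytes exposed to compound for 72 h before lysis; 100% = DMSO vehicle wells and 0% = 0.29 µM artemisinin.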 The settings on record: P. falciparum 3D7 proliferation; at 28.7 µM (top of the series). The gist of the method:
as §1

The nature of assay [7]: qHTS profiling for inhibitors of Plasmodium falciparum (DD2) proliferation (AID 743323). The following applies: lower = more inhibition; at 28.7 µM (top of the series). The procedure, abridged:
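1536-well qHTS; infected RBCs 0.3% parasitemia/2.5% Hct final; cpd 72 h 37 C 5% CO2; lysis buffer + SYBR Green I, o/n RT dark; FI 485/535; norm. to 0.29 uM artemisinin and DMSO, plate-stack corrected.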

Assay [8] is described as follows: qHTS profiling for inhibitors of Plasmodium falciparum (HB3) proliferation (AID 743324; active means well fitted curve in the direction sought with a large enough effect; an effect the other way counts as inactive or inconclusive;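 further: 100% = DMSO vehicle wells and 0% = artemisinin-treated control wells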). The settings on record: Plasmodium falciparum HB3 blood-stage proliferation; at 28.7 µM (top of the series). The procedure, abridged: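 P. falciparum HB3 grown in erythrocytes (0.3% parasitemia, 2.5% hematocrit final) with compound for 72 h at 37 C, 5% CO2. Parasite DNA detected by SYBR Green after saponin/triton lysis overnight; normalized to 0.29 uM artemisinin and DMSO.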

In assay [9] the target is T1, Hexokinase-4 (Homo sapiens) + Glucokinase regulatory protein (Homo sapiens) (UniProt P35557+Q14397). Briefly: qHTS assay for inhibitors of recombinant human GCK-GKRP interaction: ADP-Glo assay (AID 743206; active means well fitted curve in the direction sought with a large enough effect; an effect the other way counts as inactive or inconclusive;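 further: plate controls were DMSO plus enzyme for no effect and no enzyme for full effect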). The gist of the method: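 GST-GCK and FLAG-GKRP (15 nM each in the dispensed mix, with 2 uM S6P) react with 0.4 mM ATP and 5 mM glucose (final) in Hepes pH 7.6 for 60 min at room temperature. ADP is measured by ADP-Glo luminescence.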

The target in assay [10] is T1, Hexokinase-4 (Homo sapiens) + Glucokinase regulatory protein (Homo sapiens). Briefly: qHTS assay for inhibitors of recombinant human GCK-GKRP interaction: HTRF assay (AID 743207; active means well fitted curve in the direction sought with a large enough effect; an effect the other way counts as inactive or inconclusive;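 further: 0% = DMSO with GCK present and -100% = DMSO wells lacking GCK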). The gist of the method: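 HTRF read-out (ex 320 nm; 615/665 nm emission) after 60 min RT equilibration of 5 nM GST-GCK, 5 nM FLAG-GKRP, 2 uM S6P, compound and anti-FLAG/anti-GST detection antibodies; signal normalized between DMSO wells with and without GCK.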

T1 sequence (P35557 whole entry, looked up): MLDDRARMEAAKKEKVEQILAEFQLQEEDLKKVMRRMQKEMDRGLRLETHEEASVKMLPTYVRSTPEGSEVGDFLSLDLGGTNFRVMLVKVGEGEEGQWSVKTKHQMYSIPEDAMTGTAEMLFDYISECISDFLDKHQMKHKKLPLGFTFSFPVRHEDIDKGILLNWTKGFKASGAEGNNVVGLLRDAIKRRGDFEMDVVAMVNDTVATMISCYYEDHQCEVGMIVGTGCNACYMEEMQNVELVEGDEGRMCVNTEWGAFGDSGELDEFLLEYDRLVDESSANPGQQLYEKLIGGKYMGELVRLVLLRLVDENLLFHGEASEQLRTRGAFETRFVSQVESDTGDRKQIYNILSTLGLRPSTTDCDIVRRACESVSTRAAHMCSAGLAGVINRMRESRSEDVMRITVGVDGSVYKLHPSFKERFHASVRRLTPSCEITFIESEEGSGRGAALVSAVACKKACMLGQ
T1 sequence (Q14397 whole entry, looked up): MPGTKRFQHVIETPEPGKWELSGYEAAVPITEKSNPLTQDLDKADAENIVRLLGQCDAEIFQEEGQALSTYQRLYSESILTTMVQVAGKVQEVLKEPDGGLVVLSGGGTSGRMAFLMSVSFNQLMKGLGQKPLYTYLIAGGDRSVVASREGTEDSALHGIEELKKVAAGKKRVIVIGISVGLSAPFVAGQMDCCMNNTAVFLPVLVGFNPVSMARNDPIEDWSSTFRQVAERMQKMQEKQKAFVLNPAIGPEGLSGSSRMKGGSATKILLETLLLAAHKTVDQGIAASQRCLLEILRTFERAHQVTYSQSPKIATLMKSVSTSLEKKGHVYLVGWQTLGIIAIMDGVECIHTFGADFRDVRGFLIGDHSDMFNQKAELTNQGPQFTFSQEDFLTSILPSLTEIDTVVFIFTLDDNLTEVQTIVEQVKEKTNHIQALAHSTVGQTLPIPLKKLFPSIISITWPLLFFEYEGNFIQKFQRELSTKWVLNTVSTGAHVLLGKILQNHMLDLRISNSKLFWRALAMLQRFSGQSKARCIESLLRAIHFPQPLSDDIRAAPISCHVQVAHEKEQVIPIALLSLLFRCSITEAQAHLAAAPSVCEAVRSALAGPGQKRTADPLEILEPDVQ

In the case of `Nc1ccn(C2CO[C@H](CO)O2)c(=O)n1` (some centres undefined), in [1], the max response is 19.9% (inactive). Besides, the parasite growth, % of DMSO control in [2] was found to be 95.7%. Moreover, the parasite growth remaining, % of DMSO control (lower = more inhibition) in assay [3] was 105%.
In the case of `C[C@]12CC[C@@H]3c4ccc(O)cc4CC[C@H]3[C@H]1CC[C@H]2O`, the max response in assay [4] was -7.02% (inactive). The outcome in assay [5] was inactive. This molecule had a parasite growth, % of DMSO control in assay [2] of 65.8%. Moreover, the parasite growth remaining, % of DMSO control (lower = more inhibition) in assay [3] was 93.3%.
`O=C1c2cccc(O)c2C(=O)c2c(O)cc(CO)cc21`: the max response in assay [4] is -3.37% (inactive). Besides, the result in [5] was inactive.
With `O=C(O)CCCCC(CCSCc1ccccc1)SCc1ccccc1` (centres undefined), the remaining parasite growth % (stronger effect = lower value) in assay [6] is 84%. The activity, percent of control in assay [7] was 84%. For the same molecule, the remaining proliferation (% of control), lower = more inhibition in assay [8] stood at 70.4%.
In the case of `CN[C@H](CC(C)C)C(=O)N[C@H]1C(=O)N[C@@H](CC(N)=O)C(=O)N[C@@H]2C(=O)N[C@H]3C(=O)N[C@H](C(=O)N[C@H](C(=O)O)c4cc(O)cc(O)c4-c4cc3ccc4O)[C@H](O)c3ccc(c(Cl)c3)Oc3cc2cc(c3O[C@@H]2O[C@H](CO)[C@@H](O)[C@H](O)[C@@H]2O[C@H]2C[C@](C)(N)[C@H](O)[C@H](C)O2)Oc2ccc(cc2Cl)[C@H]1O`, the outcome in [9] and in assay [10] was inactive. In addition, the max response in assay [1] was -6.25% (inactive). The molecule also returned a parasite growth, % of DMSO control in assay [2] of 387%.
In the case of `CCCCCCCCCCCCCCCC(=O)OC[C@@H](NC(=O)C(Cl)Cl)[C@H](O)c1ccc([N+](=O)[O-])cc1`, the max response in assay [1] was 5.04% (inactive). In assay [3], the parasite growth remaining, % of DMSO control (lower = more inhibition) was 95.4%.
On to `COC(=O)[C@@H]1CC2=CC(=O)CC[C@]2(C)[C@@]23O[C@@H]2C[C@@]2(C)[C@H](CC[C@@]24CCC(=O)O4)[C@@H]13`, for which the parasite growth, % of DMSO control in assay [2] was 74.7%.
For `O=C(C[C@@H]1CC=CCCC(=O)O[C@H](c2ccccc2)CNC1=O)NCc1ccc(Cl)cc1`, the remaining parasite growth % (stronger effect = lower value) in [6] is 94.2%. In [7], the activity, percent of control is 102%. The remaining proliferation (% of control), lower = more inhibition in assay [8] was 71.1%. For the same molecule, the parasite growth, % of DMSO control in assay [2] was found to be 62.4%. Further, the parasite growth remaining, % of DMSO control (lower = more inhibition) in [3] turned out to be 96.1%.
For `Cn1c(Nc2ccc(C(F)(F)F)cc2)nc2cc(Oc3ccnc(-c4ncc(C(F)(F)F)[nH]4)c3)ccc21`, in [1], the Potency was 23.5 µM (active). Besides, the remaining parasite growth % (stronger effect = lower value) in [6] is -1.53%. For the same molecule, in [7], the activity, percent of control was found to be 0.692%. For the same molecule, the remaining proliferation (% of control), lower = more inhibition in assay [8] was -0.79%. Besides, in assay [2], the parasite growth, % of DMSO control is 7.02%. Further, in assay [3], the parasite growth remaining, % of DMSO control (lower = more inhibition) is 10.9%.
In assay [2], `O=C(NCc1ccccc1)[C@H](Cc1ccccc1)NC(=O)[C@@H]1O[C@@H]1C(=O)NCCc1ccc(O)cc1` had a parasite growth, % of DMSO control of 17.3%.
For the molecule `CC(=O)N[C@@H]1[C@H](O[C@@H]2c3ccc(c(Cl)c3)Oc3cc4cc(c3O[C@H]3O[C@H](CO)[C@@H](O)[C@H](O)[C@H]3NC(=O)CCCCCCCC(C)C)Oc3ccc(cc3Cl)C[C@H]3NC(=O)[C@H](N)c5ccc(O)c(c5)Oc5cc(O)cc(c5)[C@H](NC3=O)C(=O)N[C@H]4C(=O)N[C@H]3C(=O)N[C@@H]2C(=O)N[C@@H](C(=O)O)c2cc(O)cc(O[C@H]4O[C@H](CO)[C@@H](O)[C@H](O)[C@H]4O)c2-c2cc3ccc2O)O[C@H](CO)[C@@H](O)[C@@H]1O`, the parasite growth, % of DMSO control in [2] came out at 395%.
`Cc1ccccc1C(=O)Nc1ccc(C(=O)N2CCCC(O)c3cc(Cl)ccc32)c(C)c1` (centres undefined): in assay [1], the max response was 1.39% (inactive). The same molecule had a parasite growth, % of DMSO control in [2] of 22.8%. Also, the parasite growth remaining, % of DMSO control (lower = more inhibition) in assay [3] is 75.6%.
In turn, `FC(F)c1nc2ccccc2n1-c1nc(N2CCOCC2)nc(N2CCOCC2)n1` returned a parasite growth, % of DMSO control in assay [2] of 4.72%.
As to `CCCCCCCN(CC)CCCC(O)c1ccc(NS(C)(=O)=O)cc1` (centres undefined), in assay [1], the max response is -2.04% (inactive). In addition, in assay [2], the parasite growth, % of DMSO control was determined as 58.8%. Also, the parasite growth remaining, % of DMSO control (lower = more inhibition) in [3] was found to be 83.7%.
